Assay results as given in PubChem BioAssay (Tox21).
Records with an inconclusive call do not appear. A structure can be active in one record and inactive in another. The source made the active and inactive calls. Unless noted, calls follow the shape of the full dose curve.

Assays:
[1] = qHTS assay to identify small molecule antagonists of the sonic hedgehog signaling (Shh) pathway (AID 1259369); also: nearly all actives have a fitted effect of over 45% in size; also: potency is read from the fitted curve at half-maximal effect
Method in brief: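 3T3Gli1-Luc, conditioned-medium-stimulated, 24hr cpd, 37C/5% CO2; Gli1-driven firefly Luc luminescence after 30min RT with luciferase reagent. Cells plated 4hr before cpd.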

[2] = target: Estrogen receptor beta (Homo sapiens) (UniProt Q92731); test: qHTS assay to identify small molecule antagonists of the estrogen receptor beta (ER-beta) signaling pathway (AID 1259378; active = well fitted inhibition curve with a large enough effect in the signal ratio in the repeat runs, not every such curve was filed as active; the % refers to the signal ratio)
Method in brief: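 ER-beta-UAS-bla HEK293T (GripTite) cells in 2% charcoal-stripped FBS medium were preincubated 6 hr at 37C, dosed with compound, then stimulated with 1 nM E2 (final) for 16 hr; beta-lactamase reporter read by B/G FRET fluorescence after 2 hr substrate loading.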

[3] = qHTS assay to identify small molecule agonists of the androgen receptor (AR) signaling pathway in the presence of an antagonist - cell viability counter screen (AID 1259379; active = well fitted curve in the direction sought with a large enough effect in the repeat runs; an effect the other way counts as inactive or inconclusive;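 also: MDA-kb2 human breast cancer cells carrying an MMTV luciferase reporter; series mostly up to about 92 µM; nearly all actives have a fitted effect of over 25% in size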)
Method in brief: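 Cells: MDA-kb2 (MMTV-luc, AR and GR elements), 3,000/well, 5 hr settle. Added: nilutamide 3.0uM final, then compounds (15 conc.). Incubation: 16 hr, 37C, no CO2. Read-out: CellTiter-Fluor, 1 hr, fluorescence.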

[4] = qHTS assay to identify small molecule agonists of the estrogen receptor beta (ER-beta) signaling pathway - cell viability counter screen (AID 1259380; active = well fitted curve in the direction sought with a large enough effect in the repeat runs; an effect the other way counts as inactive or inconclusive; also: nearly all actives have a fitted effect of over 30% in size)
Method in brief: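 HEK293T ER-beta-UAS-bla; 2% CS-FBS; 6 hr pre-plate, 16 hr cpd at 37C/5% CO2; LiveBLAzer read first, then CellTiter-Glo 30 min RT, luminescence.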

[5] = target: Androgen receptor (Homo sapiens) (UniProt P10275); test: qHTS assay to identify small molecule agonists of the androgen receptor (AR) signaling pathway in the presence of an antagonist (AID 1259381); also: nearly all actives have a fitted effect of over 15% in size; also: potency is read from the fitted curve at half-maximal effect
Method in brief: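 MDA-kb2 cells, 3,000/well, rested 5hr at 37C/0% CO2 → nilutamide 3.0uM final or buffer → compounds, 15 conc. → 16hr at 37C → ONE-Glo, 30min RT → luminescence.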

[6] = qHTS assay to identify small molecule antagonists of the estrogen receptor beta (ER-beta) signaling pathway - cell viability counter screen (AID 1259382; active = well fitted curve in the direction sought with a large enough effect in the repeat runs; an effect the other way counts as inactive or inconclusive; also: series mostly up to about 92 µM; nearly all actives have a fitted effect of over 55% in size)
Method in brief: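 Cells: ER-beta-UAS-bla HEK293T, 2,000/well, 2% CS-FBS, 6 hr settle. Cpd + E2 (1nM final), 16 hr, 37C/5% CO2. Bla FRET substrate 2 hr RT, then CellTiter-Glo 30 min RT, luminescence.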

[7] = target: Estrogen receptor (Homo sapiens) (UniProt P03372); test: qHTS assay to identify small molecule agonists of the estrogen receptor alpha (ER-alpha) signaling pathway in the presence of an antagonist (AID 1259383); also: top concentration of the series differs between compounds; nearly all actives have a fitted effect of over 15% in size
Method in brief: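 VM7Luc4E2, endog. ER-alpha + 4×ERE-luc; charcoal-stripped FBS, phenol red-free, 5 d; 24hr plating; +10.0nM ICI-182,780 (final); cpds 15 conc, 22hr, 37C/5% CO2; ONE-Glo luminescence.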

[8] = qHTS assay to identify small molecule agonists or antagonists of the thyroid stimulating hormone receptor (TSHR) signaling pathway - wild type cell line counter screen (AID 1259384)
Method in brief: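 Wild-type HEK293 cells were plated 18 h at 37 C/5% CO2, pin-dosed with compound plus Ro20-1724 medium, held 30 min at room temperature, then given cAMP-d2 and anti-cAMP-cryptate; fluorescence was read after 1 h. Fifteen concentrations, triplicate.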

[9] = target: Thyrotropin receptor (Homo sapiens) (UniProt P16473); test: qHTS assay to identify small molecule antagonists of the thyroid stimulating hormone receptor (TSHR) signaling pathway (AID 1259385); also: nearly all actives have a fitted effect of over 20% in size
Method in brief: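 TSHR-HEK293 cells were plated and held 18 h at 37C/5% CO2, then given compound plus Ro20-1724 and stimulated with TSH at 1.5 ng/mL final. After 30 min at room temperature, cAMP was detected with cAMP-d2/anti-cAMP-cryptate (1 h) by fluorescence.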

[10] = target: Estrogen receptor beta (Homo sapiens) (UniProt Q92731); test: qHTS assay to identify small molecule agonists of the estrogen receptor beta (ER-beta) signaling pathway (AID 1259377; active = well fitted activation curve with a large enough effect in the signal ratio in the repeat runs, not every such curve was filed as active; the % refers to the signal ratio)
Method in brief: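 ER-beta-UAS-bla HEK293T (GripTite) cells carrying a UAS-driven beta-lactamase reporter, in medium with 2% charcoal-stripped FBS, were exposed to compounds for 16 hr at 37C; LiveBLAzer B/G FRET substrate was then added and fluorescence read after 2 hours at room temperature.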
% is scaled to controls: 0 for no effect and ±100 for the full control effect.

Sequence of Estrogen receptor (Homo sapiens) (P03372 whole entry, looked up): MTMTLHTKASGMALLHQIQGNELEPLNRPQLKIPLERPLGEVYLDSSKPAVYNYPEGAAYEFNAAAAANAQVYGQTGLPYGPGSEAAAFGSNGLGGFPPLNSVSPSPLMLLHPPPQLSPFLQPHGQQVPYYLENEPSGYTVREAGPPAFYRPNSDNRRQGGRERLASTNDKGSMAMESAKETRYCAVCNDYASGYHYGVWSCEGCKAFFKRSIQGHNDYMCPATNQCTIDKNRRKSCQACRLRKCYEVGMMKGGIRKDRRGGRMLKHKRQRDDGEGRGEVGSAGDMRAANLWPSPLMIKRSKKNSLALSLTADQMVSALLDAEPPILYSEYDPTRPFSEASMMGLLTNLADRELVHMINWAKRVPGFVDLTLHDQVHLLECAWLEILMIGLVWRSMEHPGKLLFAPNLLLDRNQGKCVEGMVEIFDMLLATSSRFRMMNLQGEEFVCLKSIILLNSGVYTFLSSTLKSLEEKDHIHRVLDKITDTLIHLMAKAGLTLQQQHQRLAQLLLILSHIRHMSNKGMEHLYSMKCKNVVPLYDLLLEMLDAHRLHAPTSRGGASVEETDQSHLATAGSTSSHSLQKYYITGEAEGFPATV
Sequence of Androgen receptor (Homo sapiens) (P10275 whole entry, looked up): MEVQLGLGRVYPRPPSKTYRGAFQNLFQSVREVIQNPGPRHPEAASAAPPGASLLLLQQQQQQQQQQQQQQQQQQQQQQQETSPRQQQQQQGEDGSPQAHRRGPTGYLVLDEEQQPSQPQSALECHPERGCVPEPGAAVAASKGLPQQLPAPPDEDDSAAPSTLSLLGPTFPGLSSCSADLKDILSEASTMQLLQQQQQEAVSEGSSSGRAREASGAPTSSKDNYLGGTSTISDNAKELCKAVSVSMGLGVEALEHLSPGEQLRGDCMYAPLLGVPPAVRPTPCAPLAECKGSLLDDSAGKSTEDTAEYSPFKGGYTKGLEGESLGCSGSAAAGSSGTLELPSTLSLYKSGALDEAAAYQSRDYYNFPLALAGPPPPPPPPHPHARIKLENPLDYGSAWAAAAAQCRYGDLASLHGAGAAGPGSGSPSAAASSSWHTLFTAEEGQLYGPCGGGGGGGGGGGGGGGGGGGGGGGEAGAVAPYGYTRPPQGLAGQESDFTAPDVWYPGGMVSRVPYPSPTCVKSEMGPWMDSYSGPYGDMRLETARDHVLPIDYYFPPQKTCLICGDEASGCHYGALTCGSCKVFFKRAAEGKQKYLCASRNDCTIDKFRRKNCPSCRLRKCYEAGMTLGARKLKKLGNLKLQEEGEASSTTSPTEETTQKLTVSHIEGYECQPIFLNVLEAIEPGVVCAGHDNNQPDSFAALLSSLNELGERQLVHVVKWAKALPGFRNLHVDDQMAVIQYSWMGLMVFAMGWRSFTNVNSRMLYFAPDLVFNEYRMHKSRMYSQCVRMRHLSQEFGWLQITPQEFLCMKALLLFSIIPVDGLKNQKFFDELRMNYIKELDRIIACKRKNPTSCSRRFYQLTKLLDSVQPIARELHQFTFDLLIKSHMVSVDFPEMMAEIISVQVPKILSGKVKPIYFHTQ
Sequence of Estrogen receptor beta (Homo sapiens) (Q92731 whole entry, looked up): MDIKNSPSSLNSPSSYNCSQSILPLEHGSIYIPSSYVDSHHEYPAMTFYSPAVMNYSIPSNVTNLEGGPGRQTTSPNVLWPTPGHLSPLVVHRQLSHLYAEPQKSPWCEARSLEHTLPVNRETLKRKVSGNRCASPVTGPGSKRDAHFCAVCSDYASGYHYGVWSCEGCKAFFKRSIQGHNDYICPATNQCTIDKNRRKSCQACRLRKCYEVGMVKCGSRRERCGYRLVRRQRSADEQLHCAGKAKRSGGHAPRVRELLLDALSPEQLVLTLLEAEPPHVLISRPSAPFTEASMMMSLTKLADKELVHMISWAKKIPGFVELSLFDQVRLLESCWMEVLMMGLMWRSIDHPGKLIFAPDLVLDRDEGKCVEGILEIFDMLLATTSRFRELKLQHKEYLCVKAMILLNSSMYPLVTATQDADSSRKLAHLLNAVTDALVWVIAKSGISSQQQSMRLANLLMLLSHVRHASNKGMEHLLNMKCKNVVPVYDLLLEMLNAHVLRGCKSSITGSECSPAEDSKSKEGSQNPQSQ
Sequence of Thyrotropin receptor (Homo sapiens) (P16473 whole entry, looked up): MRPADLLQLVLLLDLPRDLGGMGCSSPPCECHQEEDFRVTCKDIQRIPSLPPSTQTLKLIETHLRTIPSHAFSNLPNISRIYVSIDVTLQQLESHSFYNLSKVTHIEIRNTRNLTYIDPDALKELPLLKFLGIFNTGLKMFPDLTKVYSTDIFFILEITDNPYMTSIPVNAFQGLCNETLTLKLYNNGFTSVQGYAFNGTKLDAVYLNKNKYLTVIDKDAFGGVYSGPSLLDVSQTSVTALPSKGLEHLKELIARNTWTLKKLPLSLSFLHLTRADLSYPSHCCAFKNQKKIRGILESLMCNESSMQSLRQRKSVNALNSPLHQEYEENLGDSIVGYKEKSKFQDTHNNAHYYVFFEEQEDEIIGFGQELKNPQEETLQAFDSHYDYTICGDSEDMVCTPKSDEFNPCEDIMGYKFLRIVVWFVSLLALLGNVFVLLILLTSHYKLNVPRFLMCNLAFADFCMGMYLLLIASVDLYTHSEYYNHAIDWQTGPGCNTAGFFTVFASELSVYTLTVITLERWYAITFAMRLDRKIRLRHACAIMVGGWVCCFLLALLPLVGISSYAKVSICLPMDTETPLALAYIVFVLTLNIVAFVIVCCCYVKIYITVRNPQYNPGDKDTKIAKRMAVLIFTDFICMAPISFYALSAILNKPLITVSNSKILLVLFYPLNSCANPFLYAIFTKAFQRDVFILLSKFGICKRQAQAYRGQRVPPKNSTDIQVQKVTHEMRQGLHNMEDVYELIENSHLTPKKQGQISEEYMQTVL

OP(O)c1ccccc1
inactive: Potency [1] | outcome [2] | Potency [3] | Potency [4] | Potency [5] | Potency [6] | Potency [7] | outcome [8] | outcome [9]

Clc1nc(Cl)nc(Nc2ccccc2Cl)n1
inactive: Potency [1] | outcome [2] | Potency [3] | Potency [4] | Potency [6] | outcome [8] | outcome [9]

Oc1ccc2c3c1O[C@H]1[C@@H](O)C=C[C@H]4[C@@H](C2)NCC[C@@]341
inactive: Potency [10] | Potency [3] | Potency [4] | outcome [8]
active: Potency [1] 1.99 µM

CC(Cc1ccccc1)NCCCCl (stereo unspecified)
inactive: Potency [1] | outcome [2] | Potency [3] | Potency [5] | Potency [6] | Potency [7] | outcome [8] | outcome [9]

CCN[C@@H](C)Cc1ccccc1
inactive: Potency [1] | outcome [2] | Potency [3] | Potency [4] | Potency [5] | Potency [6] | Potency [7] | outcome [8] | outcome [9]

NCCOS(=O)(=O)O
inactive: Potency [1] | outcome [2] | Potency [3] | Potency [4] | Potency [6] | Potency [7] | outcome [8] | outcome [9]

C1CN2CCC1CC2
inactive: Potency [1] | Potency [10] | Potency [3] | Potency [4] | Potency [6] | outcome [8] | outcome [9]

COc1cccc(C=O)c1
inactive: Potency [1] | outcome [2] | Potency [3] | Potency [4] | Potency [6] | Potency [7] | outcome [8] | outcome [9]

CC(O)CCl (stereo unspecified)
inactive: Potency [1] | Potency [10] | Potency [3] | Potency [4] | outcome [8] | outcome [9]

CC(Cc1ccccc1)NCCn1cnc2c1c(=O)n(C)c(=O)n2C (stereo unspecified)
inactive: Potency [1] | Potency [10] | Potency [3] | Potency [6] | outcome [8] | outcome [9]

C/C(=N\NC(=O)Nc1cc(F)cc(F)c1)c1ncccc1C(=O)O
inactive: Potency [1] | Potency [10] | Potency [3] | Potency [7] | outcome [8] | outcome [9]

C[C@H](CN1CCOCC1)C(C(=O)N1CCCC1)(c1ccccc1)c1ccccc1
inactive: Potency [1] | outcome [2] | Potency [3] | Potency [5] | Potency [6]

CCNc1nc(Cl)nc(NC(C)(C)C)n1
inactive: outcome [2] | Potency [3] | Potency [4] | Potency [5] | Potency [6]
active: Potency [1] 0.969 µM

COP(=O)(OC)O/C(C)=C/C(=O)N(C)C
inactive: Potency [1] | Potency [10] | Potency [3] | Potency [6] | outcome [8] | outcome [9]

CCCOC(=O)Cc1ccc(OCC(=O)N(CC)CC)c(OC)c1
inactive: Potency [1] | Potency [10] | Potency [3] | Potency [4] | Potency [6] | outcome [8] | outcome [9]

CCOC(=O)C(Cl)Cc1cc(-n2nc(C)n(C(F)F)c2=O)c(F)cc1Cl (stereo unspecified)
inactive: Potency [1] | Potency [10] | Potency [3] | Potency [4] | Potency [7] | outcome [8] | outcome [9]

ClCOCCl
inactive: Potency [1] | outcome [2] | Potency [3] | Potency [4] | Potency [6] | outcome [8] | outcome [9]

O=c1[nH]oc2c1CCNC2
inactive: Potency [1] | Potency [10] | Potency [3] | outcome [8] | outcome [9]

CCOP(=S)(OCC)SCCl
inactive: Potency [1] | Potency [3] | Potency [4] | Potency [5] | Potency [6] | Potency [7] | outcome [8] | outcome [9]

CCCC(C)C1(CC)C(=O)N=C(S)NC1=O (stereo unspecified)
inactive: Potency [1] | Potency [3] | Potency [4] | Potency [6]

C=C1C[C@@H]2[C@H](CC[C@]3(C)C(=O)CC[C@@H]23)[C@@]2(C)C=CC(=O)C=C12
active: Potency [1] 6.68 µM
inactive: Potency [3] | Potency [4] | Potency [6] | Potency [7] | outcome [8] | outcome [9]

CN(C)C1CCCCC1
inactive: Potency [1] | Potency [3] | Potency [4] | Potency [6] | Potency [7]

CCC(CC)(CNC(=O)CCCO)c1cccc(OC)c1
inactive: Potency [1] | Potency [3] | Potency [4] | Potency [5] | Potency [6] | outcome [8] | outcome [9]

CCCCCCC(=O)CCCCCC/C=C/C[C@@H](O)[C@H](O)[C@@](N)(CO)C(=O)O
inactive: activity change, negative = inhibition [1] 34.1% [at 19 µM] | activity change, negative = cytotoxicity [3] 2.63% [at 19 µM] | activity change, negative = cytotoxicity [4] -0.265% [at 19 µM] | activity change, negative = cytotoxicity [6] 5.36% [at 19 µM] | activation [7] -1.01% [at 19 µM] | cAMP activity change [8] 0.106% [at 18.9 µM] | activity change, negative = inhibition [9] -2.59% [at 19 µM]

CCCOc1nn(C(=O)NS(=O)(=O)c2ccccc2C(=O)OC)c(=O)n1C
inactive: Potency [1] | Potency [3] | Potency [4] | Potency [5] | Potency [6] | outcome [8] | outcome [9]

Brc1c(Br)c(Br)c(Br)c(Br)c1Br
inactive: activity change, negative = inhibition [1] -28% [at 8.39 µM] | activity change, negative = cytotoxicity [3] 0.311% [at 8.39 µM] | activity change, negative = cytotoxicity [4] -3.01% [at 8.39 µM] | activity change, negative = cytotoxicity [6] -0.381% [at 8.39 µM] | activation [7] -2.37% [at 8.39 µM] | cAMP activity change [8] 7.95% [at 8.39 µM] | activity change, negative = inhibition [9] 0.318% [at 8.39 µM]

N=C(N)[Se]
inactive: Potency [1] | outcome [2] | Potency [3] | Potency [6] | outcome [8] | outcome [9]

CCOC(=O)CC(SP(=S)(OC)OC)C(=O)OCC (stereo unspecified)
inactive: Potency [1] | Potency [3] | Potency [4] | Potency [6] | Potency [7] | outcome [8] | outcome [9]
27.3 µM (active) and inactive: Potency [5]

CCN[C@@H](C)Cc1cccc(C(F)(F)F)c1
inactive: Potency [1] | Potency [3] | Potency [4] | Potency [6] | Potency [7] | outcome [8] | outcome [9]

BrCC1CO1 (stereo unspecified)
inactive: Potency [1] | Potency [3] | Potency [4] | Potency [6] | Potency [7]

CCN(CC)CCOC(=O)C(O)(c1ccccc1)c1ccccc1
inactive: Potency [1] | Potency [3] | Potency [4] | Potency [6] | Potency [7] | outcome [8] | outcome [9]

CCC1(c2ccccc2)C(=O)N(COC)C(=O)N(COC)C1=O
inactive: Potency [1] | Potency [3] | Potency [4] | Potency [5] | Potency [6] | outcome [8] | outcome [9]

CC[C@@H](CO)NC(=O)[C@@H]1C=C2c3cccc4[nH]cc(c34)C[C@H]2N(C)C1
inactive: Potency [1] | Potency [3] | Potency [4] | Potency [5] | Potency [6] | outcome [8] | outcome [9]
